Some test systems named below: NCI-H23 lung; NCI-H226 lung; NCI-H322M lung; HOP-62 NSCLC; NCI-H460 lung; HOP-92 NSCLC; NCI-H522 lung; A549/ATCC NSCLC; 786-0 renal; COLO 205 colon; DU-145 prostate; K-562 leukemia; MALME-3M melanoma; MDA-MB-231 breast; RXF 393 renal; SF-268 CNS; SF-295 CNS; SF-539 CNS; UACC-257 melanoma; M14 melanoma.
What all share (assay): NCI-60 one-dose screen, 48 h (100 = growth as untreated, 0 = no growth, -100 = all killed)
Holding throughout (conditions): 10 µM unless noted

This is part of a sample that, as a whole, favours compounds with a hit. Of some 83,000 tested, about 20% had one in any assay.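 Growth was measured after 48 h exposure to one concentration of compound in 96-well plates. Values under 10 count as active.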 Unmarked numbers belong to inactive results. Active and inactive are the calls of the source.

As for `C[n+]1cccc(NC(=O)c2ccc3ccc4ccc(C(=O)Nc5ccc[n+](C)c5)nc4c3n2)c1`, the growth was 32.3% in the experiment on NCI-H23 lung; 5.55% (active) with NCI-H226 lung; 37.3% with NCI-H322M lung; 21.3% in the experiment with HOP-62 NSCLC; -7.42% (active) in the experiment with NCI-H460 lung; 57.5% in the experiment on HOP-92 NSCLC. In addition, the growth is -19% (active) in the experiment with NCI-H522 lung; -3.45% (active) in the experiment with A549/ATCC NSCLC; 76.2% in the experiment on 786-0 renal; 75.3% in the experiment on COLO 205 colon; 9.79% (active) in the experiment on DU-145 prostate; 35.8% with K-562 leukemia. The growth in the experiment with MALME-3M melanoma is 81.4%; in the experiment on MDA-MB-231 breast, 33.2%; in the experiment on RXF 393 renal, 33%; with SF-268 CNS, 53.3%; in the experiment on SF-295 CNS, 5.59% (active); with SF-539 CNS, 37.7%. The growth in the experiment on UACC-257 melanoma is 94.4%; with M14 melanoma it was 53.6%.

Turning to `OC(c1ccc(Cl)cc1)(c1ccc(Cl)cc1)C(O)(c1ccc(Cl)cc1)c1ccc(Cl)cc1`, the growth in the experiment with NCI-H23 lung was 53.1%; in the experiment with NCI-H226 lung, 54.6%; with NCI-H322M lung it was 46.4%; with HOP-62 NSCLC, 65.1%; in the experiment with NCI-H460 lung, 26.6%; in the experiment on HOP-92 NSCLC it was 24.7%. The growth is 41.6% with NCI-H522 lung; 44.9% with A549/ATCC NSCLC; 31.9% in the experiment with 786-0 renal; 45% with COLO 205 colon; 61.3% with DU-145 prostate; 32.4% in the experiment on K-562 leukemia. In addition, the growth with MALME-3M melanoma was 70.9%; in the experiment on MDA-MB-231 breast it was 39.8%; in the experiment with RXF 393 renal, 16.2%; in the experiment on SF-268 CNS, 38.9%; in the experiment on SF-295 CNS, -2.57% (active); in the experiment on SF-539 CNS, 87.2%. Further, the values for the growth in the experiment with UACC-257 melanoma and with M14 melanoma were 64.7% and 35.6%, respectively.

Regarding `CCCCCCCCCCCCCCCCCCNC(=S)N/N=C/c1ccc(OC)c(OC)c1`, the growth is 93.9% in the experiment on NCI-H23 lung; 99.2% in the experiment with NCI-H226 lung; 98.7% with NCI-H322M lung; 98.6% in the experiment on HOP-62 NSCLC; 103% in the experiment on NCI-H460 lung; 69.4% with HOP-92 NSCLC. The growth is 94.6% in the experiment on NCI-H522 lung; 98.3% in the experiment on A549/ATCC NSCLC; 102% in the experiment with 786-0 renal; 104% in the experiment on COLO 205 colon; 102% with DU-145 prostate; 98.8% in the experiment on K-562 leukemia. Besides, the growth with MALME-3M melanoma was 87.4%; in the experiment with MDA-MB-231 breast it was 92.7%; in the experiment on RXF 393 renal it was 110%; in the experiment with SF-268 CNS, 98.7%; with SF-295 CNS, 95.7%; with SF-539 CNS, 93.6%. In addition, the growth in the experiment on UACC-257 melanoma was 100%; in the experiment on M14 melanoma, 104%.

With `O=C(Nc1cccnc1)c1ccc2ccc3ccc(C(=O)Nc4cccnc4)nc3c2n1`, the growth is 23.1% with NCI-H23 lung; 4.52% (active) in the experiment on NCI-H226 lung; 10.5% in the experiment with NCI-H322M lung; 9.18% (active) with HOP-62 NSCLC; 1.69% (active) in the experiment with NCI-H460 lung; 23.9% in the experiment with HOP-92 NSCLC. For the same compound, the growth is 30.7% in the experiment with NCI-H522 lung; 22.1% in the experiment on A549/ATCC NSCLC; 19.9% in the experiment on 786-0 renal; 13.2% in the experiment on COLO 205 colon; 14.6% with DU-145 prostate; 17.1% with K-562 leukemia. Moreover, the growth is 46.7% in the experiment on MALME-3M melanoma; 25.2% with MDA-MB-231 breast; -50.4% (active) in the experiment on RXF 393 renal; 15.9% in the experiment on SF-268 CNS; 5.39% (active) in the experiment on SF-295 CNS; -6.56% (active) in the experiment with SF-539 CNS. For the same compound, the figures for the growth with UACC-257 melanoma and with M14 melanoma were 30.8% and 15.5%, respectively.

Regarding `Cc1cccc(/C=C2\N=C(c3ccccc3)N(c3ccc(S(N)(=O)=O)cc3)C2=O)c1`, the growth in the experiment with NCI-H23 lung is 90%; with NCI-H226 lung, 110%; in the experiment on NCI-H322M lung, 97.5%; with HOP-62 NSCLC, 83.5%; in the experiment with NCI-H460 lung it was 93.2%; in the experiment on HOP-92 NSCLC, 105%. In addition, the growth is 82.5% with NCI-H522 lung; 75.7% in the experiment with A549/ATCC NSCLC; 95.2% in the experiment on 786-0 renal; 104% in the experiment with COLO 205 colon; 97% in the experiment with DU-145 prostate; 90.9% in the experiment on K-562 leukemia. The growth in the experiment with MALME-3M melanoma is 82.7%; with MDA-MB-231 breast, 96.7%; with RXF 393 renal, 102%; in the experiment on SF-268 CNS, 91.4%; in the experiment on SF-295 CNS it was 86.5%; with SF-539 CNS it was 72.2%. Moreover, the growth was 94.4% in the experiment on UACC-257 melanoma and 107% in the experiment on M14 melanoma.

Regarding `C[C@]12CCc3c(ccc4cc(O)ccc34)[C@@H]1CC[C@H]2O`, the growth with NCI-H23 lung is 95.7%; in the experiment with NCI-H226 lung, 91.9%; in the experiment on NCI-H322M lung, 105%; with HOP-62 NSCLC, 103%; in the experiment on NCI-H460 lung, 102%; with HOP-92 NSCLC, 84.1%. Also, the growth with NCI-H522 lung was 88.3%; in the experiment on A549/ATCC NSCLC, 108%; in the experiment with 786-0 renal it was 104%; with COLO 205 colon, 108%; in the experiment with DU-145 prostate, 104%; in the experiment with K-562 leukemia it was 94.9%. For the same compound, the growth with MALME-3M melanoma is 101%; in the experiment on MDA-MB-231 breast it was 88.3%; in the experiment with RXF 393 renal it was 97.2%; with SF-268 CNS, 91.4%; in the experiment with SF-295 CNS it was 84.9%; in the experiment on SF-539 CNS it was 91%. The growth in the experiment on UACC-257 melanoma was 102%; in the experiment on M14 melanoma it was 101%.

As to `CCOc1cc(/C=N\NC(=O)N/N=C/c2ccc(O)c(OCC)c2)ccc1O`, the growth in the experiment on NCI-H23 lung is 33%; in the experiment on NCI-H226 lung, 55.5%; in the experiment on NCI-H322M lung it was 50.7%; in the experiment on HOP-62 NSCLC, 38.9%; with NCI-H460 lung, 11.8%; with HOP-92 NSCLC, 80.7%. In addition, the growth with NCI-H522 lung is -18.6% (active); with A549/ATCC NSCLC, 59.4%; in the experiment with 786-0 renal, 28.6%; in the experiment with COLO 205 colon, 42.7%; with DU-145 prostate it was 14.9%; in the experiment on K-562 leukemia, 10.6%. The growth is 60.2% in the experiment on MALME-3M melanoma; 51.5% in the experiment on MDA-MB-231 breast; 24.9% in the experiment with RXF 393 renal; 45.7% in the experiment with SF-268 CNS; 18% in the experiment with SF-295 CNS; -9.06% (active) with SF-539 CNS. Moreover, the figures for the growth in the experiment on UACC-257 melanoma and in the experiment on M14 melanoma were 61.9% and 19.3%, respectively.

(Values after PubChem BioAssay (NCI).)
